Results from PubChem BioAssay AID1159580 (chemical genetic matrix, 2015).
Where “and” joins values, the source holds several entries; their conditions need not be identical. Equal entries are not always repeated. About 2,000 (36%) of roughly 5,500 compounds were called active. Roughly 18% stayed inconclusive and do not appear here. No stated cut-off is given here; in the data, active means normalized growth mostly below about 0.91 (no sharp cut-off); inconclusive means no clear call, values can overlap the other calls; inactive means mostly above about 0.92. The list shows a part of the results.

Test: chemical genetic growth profiling, strain panel (AID 1159580);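 further: tested at 20 µM; growth read once vehicle control cultures reached saturation at 30 °C; 1 = growth at the plate median or of vehicle wells; lower values mean less growth of the strain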
Details: S. cerevisiae deletion strains, growth OD

Measured: normalized growth

CC(=O)OCC(=O)[C@@]1(O)CCC2C3CCC4=CC(=O)C=CC4(C)C3[C@@H](O)C[C@@]21C (stereo partly drawn)
inactive: locus YAL021C, strain ccr4, active compounds read low 1 | locus YAL026C, strain drs2, active compounds read low 1 | locus YAL030W, strain snc1, active compounds read low 0.997 | locus YBL061C, strain skt5, active compounds read low 0.996 | locus YBR009C, strain hhf1, active compounds read low 1.01 | locus YBR021W, strain FUR4, active compounds read low 1.02 | locus YBR023C, strain chs3, active compounds read low 0.994 | locus YBR171W, strain sec66, active compounds read low 0.973 | locus YBR229C, strain ROT2, active compounds read low 1.01 | locus YBR231C, strain swc5, active compounds read low 0.978 | locus YBR279W, strain paf1, active compounds read low 0.993 | locus YCL011C, strain gbp2, active compounds read low 0.996 | locus YCL016C, strain dcc1, active compounds read low 1.01 | locus YCL029C, strain bik1, active compounds read low 1.02 | locus YCL061C, strain MRC1, active compounds read low 0.997 | locus YCL069W, strain vba3, active compounds read low 1 | locus YCR088W, strain abp1, active compounds read low 0.998 | locus YDL005C, strain med2, active compounds read low 0.992 | locus YDL035C, strain GPR1, active compounds read low 1.02 | locus YDL040C, strain nat1, active compounds read low 1 | locus YDL074C, strain BRE1, active compounds read low 1.02 | locus YDL101C, strain DUN1, active compounds read low 1 | locus YDL134C, strain PPH21, active compounds read low 1.01 | locus YDL185W, strain tfp1, active compounds read low 1.02 | locus YDL192W, strain arf1, active compounds read low 1.02 | locus YDR001C, strain nth1, active compounds read low 1 | locus YDR069C, strain doa4, active compounds read low 0.99 | locus YDR101C, strain arx1, active compounds read low 1.02 | locus YDR137W, strain rgp1, active compounds read low 0.978 | locus YDR150W, strain NUM1, active compounds read low 1 | locus YDR159W, strain sac3, active compounds read low 1 | locus YDR162C, strain NBP2, active compounds read low 1.01 | locus YDR195W, strain ref2 0.984 | locus YDR297W, strain sur2, active compounds read low 0.992 | locus YDR318W, strain mcm21, active compounds read low 1.03 | locus YDR334W, strain swr1, active compounds read low 1 | locus YDR335W, strain msn5, active compounds read low 1 | locus YDR388W, active compounds read low 1.02 | locus YDR392W, strain spt3, active compounds read low 1.02 | locus YDR502C, strain sam2, active compounds read low 1.01 | locus YEL003W, strain gim4, active compounds read low 0.998 | locus YEL037C, strain rad23, active compounds read low 1 | locus YEL061C, strain CIN8 (second series), active compounds read low 0.98 | locus YEL061C, strain CIN8, active compounds read low 1 | locus YER015W, strain faa2, active compounds read low 0.996 | locus YER016W, strain bim1, active compounds read low 1.01 | locus YER110C, active compounds read low 1.01 | locus YER111C, strain swi4, active compounds read low 0.996 | locus YER155C, strain BEM2 (second series), active compounds read low 0.978 | locus YER155C, strain BEM2, active compounds read low 1 | locus YER167W, strain BCK2, active compounds read low 1.01 | locus YFR010W, strain ubp6, active compounds read low 0.993 | locus YGL078C, strain dbp3, active compounds read low 1.01 | locus YGL086W, strain mad1, active compounds read low 1 | locus YGL167C, strain pmr1, active compounds read low 0.999 | locus YGL173C, strain kem1, active compounds read low 0.992 | locus YGL227W, strain vid30, active compounds read low 1 | locus YGL240W, strain doc1, active compounds read low 0.972 | locus YGL248W, strain PDE1, active compounds read low 1.01 | locus YGL253W, strain hxk2, active compounds read low 1.01 | locus YGR135W, strain pre9, active compounds read low 1.02 | locus YGR252W, strain gcn5, active compounds read low 1.05 | locus YHR013C, strain ard1, active compounds read low 0.978 | locus YHR027C, strain rpn1, active compounds read low 1 | locus YHR030C, strain SLT2, active compounds read low 1 and 0.977 | locus YHR079C, strain IRE1 (second series), active compounds read low 1.02 | locus YHR079C, strain IRE1, active compounds read low 0.964 | locus YHR094C, strain hxt1, active compounds read low 1.01 | locus YHR129C, strain ARP1, active compounds read low 1 | locus YHR142W, strain chs7, active compounds read low 0.989 | locus YHR200W, strain rpn10, active compounds read low 1.01 | locus YIL066C, strain RNR3, active compounds read low 1.01 | locus YIL073C, strain SPO22, active compounds read low 1.03 | locus YIL125W, strain kgd1, active compounds read low 1.01 | locus YIR030C, strain dcg1, active compounds read low 1.02 | locus YJL092W, strain hpr5, active compounds read low 0.995 | locus YJL095W, strain BCK1 (second series), active compounds read low 0.995 | locus YJL095W, strain BCK1, active compounds read low 1.03 and 0.993 | locus YJL115W, strain asf1, active compounds read low 0.994 | locus YJL129C, strain trk1, active compounds read low 0.97 | locus YJL134W, strain LCB3, active compounds read low 1.01 | locus YJL154C, strain vps35, active compounds read low 0.996 | locus YJL164C, strain tpk1, active compounds read low 1.01 | locus YJL166W, strain qcr8, active compounds read low 0.951 | locus YJL168C, strain set2, active compounds read low 1.02 | locus YJL187C, strain SWE1 (second series), active compounds read low 1.01 | locus YJR043C, strain POL32, active compounds read low 1.01 | locus YJR066W, strain TOR1, active compounds read low 0.935
